# Experimental data published in PubChem BioAssay.
# Calls of active or inactive are those of the source.
# How the values were obtained:
# [1] = test system: PRMT1 (protein arginine N-methyltransferase 1); assay: small molecules binding arginine methyltransferase PRMT1 – biochemical, small-molecule microarray, 635 nm fluorescence, primary screen (AID 1088); details: higher = more signal;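 further: binding of Prmt1 protein to compounds spotted on small-molecule microarray slides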
# [2] = growth effects on S. cerevisiae YJM789 – YJM789 clinical isolate, OD600, 24 h, basal, primary screen (AID 1089); details: higher = more signal, called active from +8 up or from −8 down;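 further: growth of clinical yeast isolate S. cerevisiae YJM 789 seeded 1000 cells per well; test concentration not given here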
# [3] = S. pombe growth modifiers, basal conditions – strain 972, OD600, 24 h, no modulator, primary screen (AID 1090);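 further: basal condition with compound alone and no growth modifier present; test concentration not given here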; details: S. pombe 972 growth, higher = more signal, called active from +8 up or from −8 down
# [4] = budding yeast growth modifiers under rapamycin – strain BY4716, OD600, 96 h, primary screen (AID 1091); further: test concentration not given here; details: S. cerevisiae BY4716 + rapamycin, higher = more signal, called active from +8 up or from −8 down
# [5] = target: Torsin-1A-interacting protein 2 (Homo sapiens) (UniProt Q8NFQ8); assay: small molecules binding lysate-expressed LULL1 – cell lysate, human LULL1 lysate, 635/667 nm fluorescence, primary screen (AID 1092); details: small-molecule microarray, hLULL1 lysate binding, 635 nm fluorescence; higher = more signal;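 further: probe is lysate of COS7 cells overexpressing human LULL1; score merges per-feature 667 nm fluorescence with signal-to-noise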
# Chain of Torsin-1A-interacting protein 2 (Homo sapiens) (Q8NFQ8 whole entry, looked up): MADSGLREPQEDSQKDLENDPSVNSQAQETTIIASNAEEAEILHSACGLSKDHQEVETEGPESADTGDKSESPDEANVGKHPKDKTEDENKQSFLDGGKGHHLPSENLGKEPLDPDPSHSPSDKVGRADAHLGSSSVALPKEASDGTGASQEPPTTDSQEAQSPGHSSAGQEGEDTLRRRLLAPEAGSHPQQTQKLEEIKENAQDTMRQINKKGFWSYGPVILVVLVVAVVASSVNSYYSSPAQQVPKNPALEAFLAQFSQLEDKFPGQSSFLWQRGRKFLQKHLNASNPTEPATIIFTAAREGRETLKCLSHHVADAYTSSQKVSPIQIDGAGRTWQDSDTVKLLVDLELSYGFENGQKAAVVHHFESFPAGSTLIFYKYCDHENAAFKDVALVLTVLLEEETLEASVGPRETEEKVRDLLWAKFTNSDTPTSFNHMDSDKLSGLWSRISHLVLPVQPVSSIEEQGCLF
# [6] = optical density change of DRC41 E. coli – strain DRC41, OD650, 24 h, E. coli filamentation project, primary screen (AID 1093);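 further: MC1000 strain lacking acrAB efflux and sulA so SOS filamentation is blocked; test concentration not given here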; details: E. coli DRC41 growth, higher = more signal, called active from +8 up or from −8 down
# [7] = probe aLefty2 binding to arrayed compounds – biochemical, biotinylated probe, 635/667 nm fluorescence, primary screen (AID 1094); details: small-molecule microarray, higher = more signal;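 further: score merges spot fluorescence near 667 nm with spot signal-to-noise ratio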
# [8] = test system: Noggin (protein binding on small-molecule microarray); assay: small molecules binding Noggin protein – biochemical, 635/667 nm fluorescence, primary screen (AID 1095); details: 635 nm fluorescence, higher = more signal;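 further: score merges 667 nm feature fluorescence with signal to noise over triplicate slides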
# [9] = target: Neurogenic locus notch homolog protein 3 (Homo sapiens) (UniProt Q9UM47); assay: small molecules binding NOTCH3 protein – biochemical, 635/667 nm fluorescence, primary screen (AID 1096); details: small-molecule microarray, 635 nm fluorescence, higher = more signal
# Chain of Neurogenic locus notch homolog protein 3 (Homo sapiens) (Q9UM47 whole entry, looked up): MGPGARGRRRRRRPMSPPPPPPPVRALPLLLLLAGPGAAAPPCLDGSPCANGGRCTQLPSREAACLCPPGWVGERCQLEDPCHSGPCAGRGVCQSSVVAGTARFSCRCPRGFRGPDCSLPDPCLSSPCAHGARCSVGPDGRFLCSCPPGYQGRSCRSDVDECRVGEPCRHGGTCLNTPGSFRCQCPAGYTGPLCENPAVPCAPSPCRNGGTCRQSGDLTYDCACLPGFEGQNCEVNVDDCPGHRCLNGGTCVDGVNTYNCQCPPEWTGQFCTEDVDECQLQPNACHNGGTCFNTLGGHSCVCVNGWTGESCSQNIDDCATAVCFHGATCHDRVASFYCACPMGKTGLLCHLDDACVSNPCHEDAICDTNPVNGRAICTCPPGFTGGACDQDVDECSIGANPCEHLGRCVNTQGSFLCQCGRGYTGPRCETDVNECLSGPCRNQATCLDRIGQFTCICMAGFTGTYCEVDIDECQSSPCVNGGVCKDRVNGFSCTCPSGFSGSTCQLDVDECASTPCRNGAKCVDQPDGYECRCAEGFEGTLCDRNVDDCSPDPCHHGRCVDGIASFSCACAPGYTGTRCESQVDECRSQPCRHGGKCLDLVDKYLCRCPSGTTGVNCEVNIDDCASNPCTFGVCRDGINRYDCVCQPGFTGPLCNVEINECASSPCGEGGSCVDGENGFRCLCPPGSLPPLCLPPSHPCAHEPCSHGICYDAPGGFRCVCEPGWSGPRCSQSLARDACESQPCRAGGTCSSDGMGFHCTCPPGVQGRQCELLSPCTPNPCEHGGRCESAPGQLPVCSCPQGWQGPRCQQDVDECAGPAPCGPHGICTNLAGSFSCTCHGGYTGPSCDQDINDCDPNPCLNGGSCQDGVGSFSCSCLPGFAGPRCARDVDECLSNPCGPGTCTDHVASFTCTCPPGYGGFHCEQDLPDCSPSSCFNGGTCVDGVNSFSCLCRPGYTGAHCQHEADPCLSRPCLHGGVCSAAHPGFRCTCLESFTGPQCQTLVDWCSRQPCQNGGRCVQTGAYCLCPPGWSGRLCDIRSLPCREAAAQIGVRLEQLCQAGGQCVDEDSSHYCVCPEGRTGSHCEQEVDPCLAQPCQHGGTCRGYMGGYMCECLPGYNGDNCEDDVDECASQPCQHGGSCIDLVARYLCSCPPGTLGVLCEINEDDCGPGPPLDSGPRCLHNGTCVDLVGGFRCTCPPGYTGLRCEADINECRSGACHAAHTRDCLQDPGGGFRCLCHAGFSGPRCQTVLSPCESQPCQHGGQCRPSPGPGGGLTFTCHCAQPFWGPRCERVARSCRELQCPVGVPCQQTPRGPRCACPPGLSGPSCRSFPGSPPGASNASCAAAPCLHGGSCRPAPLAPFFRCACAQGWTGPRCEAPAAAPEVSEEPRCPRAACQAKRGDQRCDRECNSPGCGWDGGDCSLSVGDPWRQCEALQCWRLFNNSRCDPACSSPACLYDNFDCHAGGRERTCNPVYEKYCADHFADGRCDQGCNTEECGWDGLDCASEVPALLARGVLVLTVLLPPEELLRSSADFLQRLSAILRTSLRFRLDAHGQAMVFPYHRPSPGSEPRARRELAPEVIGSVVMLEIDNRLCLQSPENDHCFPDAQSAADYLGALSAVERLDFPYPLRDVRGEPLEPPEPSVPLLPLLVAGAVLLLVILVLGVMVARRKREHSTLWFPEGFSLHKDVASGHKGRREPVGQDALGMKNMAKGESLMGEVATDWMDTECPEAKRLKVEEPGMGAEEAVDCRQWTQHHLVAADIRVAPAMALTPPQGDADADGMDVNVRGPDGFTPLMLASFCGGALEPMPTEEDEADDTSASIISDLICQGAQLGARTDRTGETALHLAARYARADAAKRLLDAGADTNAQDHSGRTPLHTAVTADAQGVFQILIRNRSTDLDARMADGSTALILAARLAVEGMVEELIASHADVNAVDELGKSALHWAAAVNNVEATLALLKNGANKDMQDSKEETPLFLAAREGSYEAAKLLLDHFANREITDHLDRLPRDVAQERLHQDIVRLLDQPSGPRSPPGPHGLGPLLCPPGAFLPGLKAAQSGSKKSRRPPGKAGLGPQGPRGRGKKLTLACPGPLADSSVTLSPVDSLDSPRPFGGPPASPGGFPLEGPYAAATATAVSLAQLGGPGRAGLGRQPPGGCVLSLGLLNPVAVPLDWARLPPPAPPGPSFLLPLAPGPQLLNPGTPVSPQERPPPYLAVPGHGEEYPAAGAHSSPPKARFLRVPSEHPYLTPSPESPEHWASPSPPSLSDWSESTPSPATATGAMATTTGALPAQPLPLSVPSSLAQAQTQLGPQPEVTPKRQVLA
# [10] = probe aEGFR binding to arrayed compounds – biochemical, biotinylated probe, 635/667 nm fluorescence, primary screen (AID 1097); details: small-molecule microarray, higher = more signal;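 further: probe is a biotinylated anti-EGFR antibody binding compounds printed on slides; score combines fluorescence near 667 nm and signal to noise of each spot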
SMILES,composite z-score [1],z-score [2],z-score [3],z-score [4],composite z-score [5],z-score [6],composite z-score [7],composite z-score [8],composite z-score [9],composite z-score [10]
O=C1NC(=O)C2C1C=CC(C(O)C(O)CO)N2Nc1ccccn1 (stereo not given),0.635,-0.517 (inactive),0.294 (inactive),-0.73 (inactive),0.541,-1.02 (inactive),-0.343,0.349,0.32,0.0713
COc1ccc(C(O)C2C=CC3C(=O)N(c4ccccc4)C(=O)C3N2Nc2ccccc2F)c2ccccc12 (stereo not given),1.55,-0.466 (inactive),-0.0101 (inactive),0.257 (inactive),3.33,-0.0841 (inactive),0.582,0.117,1.05,0.697
CC(C)[Si]1(C(C)C)OCc2cc(-c3ccc(-c4ccc(Cl)c(Cl)c4)o3)nc(-c3ccc(Oc4ccccc4)cc3)c21,-1.67,0.797 (inactive),-0.504 (inactive),2.3 (inactive),-1.07,-0.888 (inactive),0.0358,-1.78,-1.57,-0.447
CC[C@@H](O[Si](C#C[Si](C(C)C)(C(C)C)C(C)C)(C(C)C)C(C)C)c1cn([C@H](CO)Cc2ccccc2)nn1,1.34,1.57 (inactive),1.22 (inactive),0.532 (inactive),1.51,0.598 (inactive),-0.232,0.715,0.907,-0.0584
COc1ccc([Si](C)(C)[C@H]2[C@H](CC(=O)N(CCO)Cc3ccccc3)O[C@@]3(C(=O)N(Cc4ccc(N5C(=O)c6cccc7cccc5c67)cc4)c4ccccc43)[C@@H]2C)cc1,1.48,0.614 (inactive),0.685 (inactive),2.87 (inactive),2.15,0.222 (inactive),0.748,1.36,1.12,0.0059
COC(=O)[C@@]1(Cc2ccccc2)[C@H]2c3cc(C(=O)N(C)C)n(Cc4nc5ccccc5[nH]4)c3C[C@H]2CN1C(=O)c1ccccc1,0.964,-0.895 (inactive),0.338 (inactive),-0.678 (inactive),3.5,0.914 (inactive),0.718,-0.307,1.06,0.135
CC(C)(C)OC(=O)CC[C@@]1(C(=O)N2CCOCC2)N=C(c2ccc(OCCCO)cc2)O[C@@H]1c1ccccc1CN=[N+]=[N-],1.38,-0.335 (inactive),-0.183 (inactive),-0.654 (inactive),3.83,0.675 (inactive),0.313,1.06,0.985,0.103
C=CCNC(=O)[C@@H]1[C@H]2C(=O)O[C@H](c3ccccc3)[C@H](c3ccccc3)N2[C@H](c2ccc(O)cc2)[C@@]12C(=O)Nc1ccc(C#CC3=CCCCC3)cc12,1.55,1.03 (inactive),0.185 (inactive),1.74 (inactive),2.93,-0.43 (inactive),-0.162,1.03,1.05,0.392
Cc1ccc(S[C@]2(C(=O)NCCN3CCOCC3)CC(=O)N(C(C)C)[C@@H]2c2ccc(CO)cc2I)cc1,1.5,-2.73 (inactive),-1.75 (inactive),-0.616 (inactive),2.46,3.42 (inactive),0.126,-0.889,0.0467,-0.0234
COc1ccc([Si](C)(C)[C@H]2[C@H](CC(=O)N3CCC[C@H]3CO)O[C@@]3(C(=O)N(Cc4cccc(N5CCCCC5=O)c4)c4ccccc43)[C@@H]2C)cc1,1.52,-0.439 (inactive),0.294 (inactive),-1.23 (inactive),1.98,0.561 (inactive),-0.174,1.23,1.09,-0.139
CCCCC(=C=CC[C@H](O)c1ccccc1OCCO)CCO,0.95,0.149 (inactive),-0.211 (inactive),-0.34 (inactive),1.04,0.288 (inactive),-0.19,-0.0419,-0.102,-0.0664
C=CCNC(=O)[C@H]1[C@@H]2C(=O)O[C@@H](c3ccccc3)[C@@H](c3ccccc3)N2[C@@H](c2ccc(O)cc2)[C@]12C(=O)N(C(=O)OCCOC)c1ccc(C#Cc3ccc(OC)cc3)cc12,1.42,0.622 (inactive),0.074 (inactive),1.66 (inactive),2.23,-0.866 (inactive),-0.0302,0.44,0.892,0.0219
COc1ccc([Si](C)(C)[C@H]2[C@H](CC(=O)N(CCO)Cc3ccccc3)O[C@@]3(C(=O)N(Cc4cccc(N5CCCCC5=O)c4)c4ccccc43)[C@@H]2C)cc1,1.45,-1.68 (inactive),-0.0671 (inactive),2.14 (inactive),0.876,1.27 (inactive),-0.0719,0.659,0.604,-0.045
C=C(COC)/C(=C/C[C@@H](OC(=O)c1ccncc1)c1ccccc1OCCO)c1cnc2ccccc2c1,1.54,-0.564 (inactive),-1.61 (inactive),0.698 (inactive),2.03,1.1 (inactive),-0.0304,1.95,1.02,0.0533
COC(=O)C(CC#Cc1ccc2c(c1)[C@]1(C(=O)N2)[C@H](C(=O)N2CCCCCCC2)[C@H]2C(=O)O[C@H](c3ccccc3)[C@H](c3ccccc3)N2[C@@H]1c1ccc(OCCO)cc1)C(=O)OC,1.52,-0.0902 (inactive),0.563 (inactive),1.28 (inactive),5.35,0.149 (inactive),1.79,2.35,1.01,1.38
[N-]=[N+]=NCc1ccccc1C[C@]1(C(=O)N2CCCCC2)COC(c2ccc(OCCCO)cc2)=N1,1.57,0.504 (inactive),-1.92 (inactive),34.8 (active),1.55,3.43 (inactive),0.346,0.683,0.202,0.306
COCCOC(=O)N1C(=O)[C@@]2(c3cc(C#CC4=CCCCC4)ccc31)[C@H](C(=O)N1CCCCCCC1)[C@H]1C(=O)O[C@H](c3ccccc3)[C@H](c3ccccc3)N1[C@@H]2c1ccccc1OCCO,1.55,1.01 (inactive),-1.22 (inactive),1.98 (inactive),3.02,0.87 (inactive),1.15,1.5,1.06,0.417
CC[C@@H]1C=C(C(=O)O)[C@H](c2cccc(Cl)c2)N1S(=O)(=O)c1ccc(C)cc1,0.877,-0.848 (inactive),-0.874 (inactive),-0.177 (inactive),3.5,-0.944 (inactive),0.0595,-0.791,-0.118,-0.128
COC(=O)C1(CC(C)C)C=C2C(=C(C)C(=O)C2C)CN1 (stereo not given),-0.999,-0.355 (inactive),0.543 (inactive),0.202 (inactive),2.1,-0.698 (inactive),0.374,-0.054,0.379,0.449
COc1cc(Cc2cc3c(c(-c4ccccc4)n2)[Si](C(C)C)(C(C)C)OC3)cc(OC)c1OC,-0.313,0.208 (inactive),-0.949 (inactive),-0.573 (inactive),-0.501,1.22 (inactive),-0.0991,0.331,-0.108,-0.0864
[N-]=[N+]=NCc1ccccc1C[C@@]1(C(N)=O)N=C(c2ccc(OCCCO)cc2)O[C@@H]1c1ccccc1N=[N+]=[N-],1.28,-0.506 (inactive),-0.292 (inactive),-0.531 (inactive),3.22,-0.331 (inactive),0.137,0.0508,0.516,0.0766
[N-]=[N+]=NCc1ccccc1C[C@@]1(C(=O)NCCN2CCOCC2)N=C(c2ccc(OCCCO)cc2)O[C@@H]1c1ccccc1,1.37,-0.941 (inactive),-3.76 (inactive),15.8 (active),2.96,-0.304 (inactive),-0.0073,0.565,0.65,-0.0128
COc1ccc([Si](C)(C)[C@@H]2[C@@H](CC(=O)N3CCC[C@H]3CO)O[C@]3(C(=O)N(Cc4cccc(N5C(=O)c6cccc7cccc5c67)c4)c4ccccc43)[C@H]2C)cc1,1.34,-0.702 (inactive),-0.487 (inactive),-0.158 (inactive),1.48,1.55 (inactive),-0.0757,0.641,0.368,-0.115
C=C[C@@H](CO)NS(=O)(=O)c1ccc(Br)cc1,-0.635,-3.08 (inactive),-3.63 (inactive),-1.27 (inactive),-0.361,3.54 (inactive),-0.24,-0.275,-1.85,-0.164
COC(=O)[C@@]1(Cc2ccccc2)[C@H]2c3cc(C(=O)N(C)C)n(CCF)c3C[C@H]2CN1C(=O)c1ccccc1,0.479,0.176 (inactive),1.18 (inactive),0.678 (inactive),2.21,-0.0418 (inactive),0.534,-0.669,0.782,0.21
CCOC(=O)C[C@H]1[C@H](OC(=O)c2cc3ccccc3oc2=O)[C@@H](NC(=O)Cc2ccc(OC)cc2)c2cc(OCCCO)ccc2N1C(=O)Cc1ccc(OC)cc1,0.638,-0.903 (inactive),-1.04 (inactive),-1.79 (inactive),1.65,1.52 (inactive),-0.058,0.534,0.91,-0.0313
C=CCOC(=O)[C@H]1[C@@H]2C(=O)O[C@@H](c3ccccc3)[C@@H](c3ccccc3)N2[C@@H](c2ccc(OCCOC(=O)[C@H]3C[C@H]4C(=O)NCC(=O)N4[C@H]3c3cccc(OCCO)c3)cc2)[C@]12C(=O)Nc1ccc(I)cc12,1.54,1.29 (inactive),0.682 (inactive),3.48 (inactive),2.78,0.0763 (inactive),-0.172,1.69,1.06,0.0389
[N-]=[N+]=Nc1ccccc1C[C@]1(C(N)=O)COC(c2ccc(OCCCO)cc2)=N1,-0.0424,-0.684 (inactive),-0.846 (inactive),0.0643 (inactive),2.84,0.0474 (inactive),0.538,-0.863,-0.0154,0.516
